Test results published in PubChem BioAssay AID1159580 (chemical genetic matrix, 2015).
Where “and” joins values, the source holds several entries; their conditions need not be identical. Equal entries are not always repeated. Among all 5,500 compounds or so, about 2,000 (36%) were called active. Inconclusive results (about 18%) are left out. No stated cut-off is given here; in the data, active means normalized growth mostly below about 0.91 (no sharp cut-off); inconclusive means no clear call, values can overlap the other calls; inactive means mostly above about 0.92. This is one part of the list.

Assay: chemical genetic growth profiling, strain panel (AID 1159580);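 further: tested at 20 µM; growth read once vehicle control cultures reached saturation at 30 °C; 1 = growth at the plate median or of vehicle wells; lower values mean less growth of the strain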
Conditions: S. cerevisiae deletion strains, growth OD

Measured: normalized growth

N=C(N)N
inactive: locus YAL013W, strain DEP1, active compounds read low 1.01 | locus YAL021C, strain ccr4, active compounds read low 0.995 | locus YAL026C, strain drs2, active compounds read low 0.994 | locus YAL030W, strain snc1, active compounds read low 0.993 | locus YBL061C, strain skt5, active compounds read low 0.992 | locus YBR009C, strain hhf1, active compounds read low 1.01 | locus YBR021W, strain FUR4, active compounds read low 1.03 | locus YBR023C, strain chs3, active compounds read low 1.01 | locus YBR171W, strain sec66, active compounds read low 0.977 | locus YBR229C, strain ROT2, active compounds read low 0.999 | locus YBR231C, strain swc5, active compounds read low 0.98 | locus YBR279W, strain paf1, active compounds read low 0.993 | locus YCL011C, strain gbp2, active compounds read low 1.01 | locus YCL016C, strain dcc1, active compounds read low 1.01 | locus YCL029C, strain bik1, active compounds read low 0.963 | locus YCL061C, strain MRC1, active compounds read low 0.996 | locus YCL069W, strain vba3, active compounds read low 0.998 | locus YCR088W, strain abp1, active compounds read low 0.992 | locus YDL005C, strain med2, active compounds read low 0.987 | locus YDL035C, strain GPR1, active compounds read low 1.03 | locus YDL040C, strain nat1, active compounds read low 1 | locus YDL074C, strain BRE1, active compounds read low 1.01 | locus YDL101C, strain DUN1, active compounds read low 0.991 | locus YDL134C, strain PPH21, active compounds read low 1.01 | locus YDL185W, strain tfp1, active compounds read low 0.968 | locus YDL192W, strain arf1, active compounds read low 0.982 | locus YDR001C, strain nth1, active compounds read low 0.994 | locus YDR069C, strain doa4, active compounds read low 0.983 | locus YDR101C, strain arx1, active compounds read low 0.994 | locus YDR137W, strain rgp1, active compounds read low 1 | locus YDR150W, strain NUM1, active compounds read low 0.992 | locus YDR159W, strain sac3, active compounds read low 0.929 | locus YDR162C, strain NBP2, active compounds read low 0.996 | locus YDR195W, strain ref2 0.943 | locus YDR297W, strain sur2, active compounds read low 0.993 | locus YDR318W, strain mcm21, active compounds read low 0.981 | locus YDR334W, strain swr1, active compounds read low 0.992 | locus YDR335W, strain msn5, active compounds read low 1.06 | locus YDR388W, active compounds read low 0.972 | locus YDR392W, strain spt3, active compounds read low 0.875 | locus YDR502C, strain sam2, active compounds read low 0.999 | locus YEL003W, strain gim4, active compounds read low 0.992 | locus YEL037C, strain rad23, active compounds read low 0.998 | locus YEL061C, strain CIN8 (second series), active compounds read low 1 | locus YEL061C, strain CIN8, active compounds read low 0.996 | locus YER015W, strain faa2, active compounds read low 0.999 | locus YER016W, strain bim1, active compounds read low 0.997 | locus YER110C, active compounds read low 0.976 | locus YER111C, strain swi4, active compounds read low 0.998 | locus YER155C, strain BEM2 (second series), active compounds read low 0.976 | locus YER155C, strain BEM2, active compounds read low 1 | locus YER167W, strain BCK2, active compounds read low 1.02 | locus YFR010W, strain ubp6, active compounds read low 0.995 | locus YGL078C, strain dbp3, active compounds read low 1 | locus YGL086W, strain mad1, active compounds read low 1.01 | locus YGL167C, strain pmr1, active compounds read low 1 | locus YGL173C, strain kem1, active compounds read low 0.987 | locus YGL227W, strain vid30, active compounds read low 0.991 | locus YGL240W, strain doc1, active compounds read low 0.999 | locus YGL248W, strain PDE1, active compounds read low 1 | locus YGL253W, strain hxk2, active compounds read low 1 | locus YGR078C, strain PAC10, active compounds read low 0.997 | locus YGR135W, strain pre9, active compounds read low 1 | locus YGR229C, strain SMI1, active compounds read low 1.04 | locus YGR252W, strain gcn5, active compounds read low 1.13 | locus YHR013C, strain ard1, active compounds read low 1.01 | locus YHR027C, strain rpn1, active compounds read low 1.01 | locus YHR030C, strain SLT2, active compounds read low 1 and 1.05 | locus YHR079C, strain IRE1 (second series), active compounds read low 0.977 | locus YHR079C, strain IRE1, active compounds read low 1.03 | locus YHR094C, strain hxt1, active compounds read low 0.974 | locus YHR129C, strain ARP1, active compounds read low 0.992 | locus YHR142W, strain chs7, active compounds read low 1.02 | locus YHR200W, strain rpn10, active compounds read low 0.992 | locus YIL066C, strain RNR3, active compounds read low 0.994 | locus YIL073C, strain SPO22, active compounds read low 0.9 | locus YIL125W, strain kgd1, active compounds read low 0.991 | locus YIR030C, strain dcg1, active compounds read low 0.99 | locus YJL092W, strain hpr5, active compounds read low 0.999 | locus YJL095W, strain BCK1 (second series), active compounds read low 0.998 | locus YJL095W, strain BCK1, active compounds read low 0.993 and 1.05 | locus YJL115W, strain asf1, active compounds read low 0.99 | locus YJL129C, strain trk1, active compounds read low 0.985 | locus YJL134W, strain LCB3, active compounds read low 0.997 | locus YJL154C, strain vps35, active compounds read low 0.994 | locus YJL164C, strain tpk1, active compounds read low 1.01 | locus YJL166W, strain qcr8, active compounds read low 1.01 | locus YJL168C, strain set2, active compounds read low 0.975 | locus YJL187C, strain SWE1 (second series), active compounds read low 0.946 | locus YJL187C, strain SWE1, active compounds read low 0.993 | locus YJR043C, strain POL32, active compounds read low 0.999 | locus YJR066W, strain TOR1, active compounds read low 0.957
